An excerpt weighted towards active compounds, which were near 4.7% of everything screened.
D1 agonist: human D1 receptor agonism; P21728; HEK293 T-REx D1 cells, calcium flux, agonist mode; activation, % at 2 µM; actives 1% (n = 360,000); AID 504660; also: 0% is about no effect
Target sequence (P21728 whole entry, looked up): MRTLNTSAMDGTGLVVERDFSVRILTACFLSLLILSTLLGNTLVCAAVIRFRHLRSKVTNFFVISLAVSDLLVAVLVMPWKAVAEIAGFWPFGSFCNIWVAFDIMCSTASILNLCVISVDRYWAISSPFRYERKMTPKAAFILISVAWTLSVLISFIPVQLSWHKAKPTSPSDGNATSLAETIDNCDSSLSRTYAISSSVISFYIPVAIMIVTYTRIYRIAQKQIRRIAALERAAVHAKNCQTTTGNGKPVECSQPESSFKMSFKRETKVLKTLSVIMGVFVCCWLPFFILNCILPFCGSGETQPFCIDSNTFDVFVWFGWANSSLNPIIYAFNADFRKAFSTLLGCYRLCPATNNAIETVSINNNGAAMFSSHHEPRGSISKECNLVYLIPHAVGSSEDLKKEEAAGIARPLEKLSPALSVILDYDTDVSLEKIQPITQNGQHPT
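Agonism was scored from calcium flux recorded over 180 s (1 read/s) after pintool compound addition, following a 10-cycle baseline. Cells were inducible force-coupled HEK293 TREx D1, plated overnight at 30 C and loaded with no-wash calcium dye.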
TRHR enhancer: TRH receptor (human) allosteric enhancement | enhancement, % at 2 µM | TRHR cells, fluo-8 calcium fluorescence, EC20 TRH enhancement | AID 493056 | actives 0.66% (n = 360,000); in the data active = enhancement above about 30%; also: 0% is about no effect
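Enhancer read-out: after compound pinning and an initial kinetic agonist-mode read, an EC20 of TRH (10 nM final) was injected and fluo-8 calcium signal (Ex 480/Em 530) followed at 1 s/cycle for 100 cycles in TRHR-expressing cells.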
D1 PAM: human D1 dopamine receptor positive modulation | P21728 | HEK293 TREx D1 cells, calcium flux, dopamine EC20 potentiation | potentiation, % at 10 µM | actives 0.036% (n = 360,000) | AID 504651; in the data active = potentiation above about 30%; also: 0% is about no effect
TRHR ag: TRH receptor (human) agonism; P34981; TRHR cells, calcium flux fluo-8, FDSS agonist mode; activation, % at 2 µM; actives 0.18% (n = 360,000); also: 0% is about no effect
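TRHR-expressing cells loaded with fluo-8 calcium dye; 23 nL library compound pin-transferred, kinetic FDSS fluorescence (Ex 480/Em 530) recorded about 180 s for agonist-induced calcium release, before a 10 nM TRH EC20 addition for potentiator mode.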
D1 antagonist: antagonists of human D1 dopamine receptor; P21728; HEK293 TREx D1 cells, calcium flux, dopamine EC80; hits give low values; activity change, negative = inhibition, % at 10 µM; actives 3.2% (n = 360,000); AID 504652; in the data active = activity change below about -30%; also: % is scaled to controls: 0 for no effect and ±100 for the full control effect
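Using tetracycline-induced force-coupled D1 Hek293 cells and a calcium dye, signals were followed for 180 s after compound, then for 180 s after EC80 dopamine, to detect inhibitors.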
The depositor's hits bear a star; . = not tested or not shown. Rule as the data show it, unless noted: active = activation above about 30%; inactive = the rest.

SMILES | D1 agonist | TRHR enhancer | D1 PAM | TRHR ag | D1 antagonist
O=S(=O)(c1ccc(Cl)cc1)n1ccc2cccnc21 | -2 | 1 | -4 | -1 | -36*
O=C(CCN1C(=O)c2cccc3cccc(c23)C1=O)N1CCN(Cc2ccc3c(c2)OCO3)CC1 | 0 | -4 | 5 | -1 | -30*
CCc1cccc(C)c1NS(=O)(=O)c1ccc(-n2cccn2)cc1 | 22 | 3 | -1 | -1 | -47*
CCNS(=O)(=O)c1ccc(NC(=O)Cn2nc(C(F)(F)F)cc2C)cc1 | 7 | -2 | -2 | 1 | -39*
CC12CCC(C(=O)Nc3nccs3)(OC1=O)C2(C)C (centres undefined) | 0 | 3 | -2 | 0 | -31*
O=C(NNC(=O)c1ccccc1C(=O)O)c1cc2ccccc2o1 | 2 | -3 | -8 | -2 | -3
CCCCC(OC(=O)CNC(=O)c1ccccc1)C(=O)Nc1cc(C(F)(F)F)ccc1Cl (centres undefined) | 9 | -4 | -6 | 1 | 6
CCOC(=O)C1=NOC2C(=O)N(c3ccc(Cl)cc3Cl)C(=O)C12 (centres undefined) | 2 | 9 | -3 | 0 | -4
C/C(=N\Nc1cccc(C(=O)O)c1)c1ccc(Cl)s1 | 5 | 10 | 5 | 1 | -59*
O=C(CCCSc1ccccc1)Nc1cccc(CO)c1 | 7 | 15 | . | -2 | -34*
COc1ccc2c(c1OC)C(=O)N1c3ccccc3SC21 (centres undefined) | 1 | 39* | 2 | 0 | -4
CCn1cnc2scc(-c3ccc(OC)cc3)c2c1=O | 1 | 21 | 3 | 0 | 12
Cc1ccc(SCC(=O)Nc2ccc(N3CCN(C)CC3)c(F)c2)cc1 | 4 | 9 | -12 | 1 | -59*
CCc1ccc(C2(C)SC(NC(C)=O)=NN2C(C)=O)cc1 (centres undefined) | 56* | 0 | 1 | -3 | 2
CCOC(=O)c1ccc(NC(=O)Nc2cccc(C)n2)cc1 | 2 | -2 | -2 | 2 | 7
COc1ccc(Br)cc1CNC(=O)Cn1c(=O)c2cccn2c2ccc(F)cc21 | 0 | -3 | 0 | 0 | -11
COc1ccccc1NS(=O)(=O)c1cc([N+](=O)[O-])ccc1N/N=C/c1c(C)[nH]c2ccccc12 | 62* | 1 | -9 | 17 | 24
FC(F)(F)c1ccccc1NC(=S)Nc1ccccc1 | 0 | 5 | 1 | 0 | -35*
COc1ccc(/C=N/NC(=O)CSc2ccccn2)cc1OC | 1 | 4 | -8 | 1 | -32*
Cc1noc(NS(=O)(=O)c2ccc(N/C=C\C(=O)c3cccc4ccccc34)cc2)c1C | 43* | 2 | -1 | 1 | 19
Cc1ccc(S(=O)(=O)N(Cc2ccccc2)Cc2ccco2)cc1 | 11 | -1 | -9 | 3 | -31*
O=C(CSCc1ccccc1Cl)N1CCN(c2ccc(F)cc2)CC1 | -1 | -2 | -2 | -1 | -7
CN(C)CCNC(=O)C1CCN(c2nc3ccccc3[nH]2)CC1 | 2 | 4 | -1 | 1 | -1
Cc1cccc(Cn2nnc(C(=O)Nc3cc(C)ccc3C)c2N)c1 | 10 | -10 | 3 | 0 | 15
CC(=O)Nc1ccc(NC(=O)CSc2nnc(NC(=O)Cc3ccc(F)cc3)s2)cc1 | 1 | -19 | -20 | 0 | -53*
SMILES | D1 agonist | TRHR enhancer | D1 PAM | TRHR ag | D1 antagonist
COc1cccc(Oc2cn[nH]c2-c2ccc(O)cc2O)c1 | 3 | 19 | -7 | 0 | -9
CSc1ccc(N2CCN(CCCNC(=O)Nc3ccccc3F)CC2)cc1 | 75* | -7 | -24 | 0 | -4
CCOc1ccc(-c2n[nH]c3c2C(c2cccs2)N(c2ccc(Br)cc2)C3=O)cc1 (centres undefined) | 2 | 5 | 6 | 2 | -22
OCCC1CN(Cc2cc(F)ccc2F)CCN1CCCc1ccccc1 (centres undefined) | 0 | 3 | -7 | 0 | 4
Fc1ccc(Nc2nc(SCc3ccccc3F)nc3ccccc23)cc1 | 10 | -1 | -1 | 1 | -3
O=S(=O)(Nc1cccc(-c2ccc(N3CCOCC3)nn2)c1)c1ccccc1C(F)(F)F | 1 | -3 | -1 | 0 | 7
Cc1cc(C)c(OCC(=O)N(Cc2ccc(N(C)C)cc2)Cc2ccco2)c(C)c1 | 4 | 1 | -1 | 0 | -11
O=S(=O)(c1ccc(-c2cc(C(F)(F)F)on2)s1)N1CCN(c2ccccc2F)CC1 | 3 | 1 | -3 | 0 | -15
Cc1cc(C)c(-c2n[nH]c3c2C(c2ccccc2F)N(Cc2ccco2)C3=O)c(O)c1 (centres undefined) | 5 | 8 | 0 | 1 | 31
Cc1ccc(OCCn2cc(C=O)c3ccccc32)cc1 | 7 | 0 | -4 | 0 | -34*
O=C(Nc1ccc2nc3n(c(=O)c2c1)CCCCC3)c1cc([N+](=O)[O-])ccc1F | 1 | 2 | 7 | -1 | -6
CCN1CCN(C2=CC3=CC(=C(C#N)C#N)CCC3CC2)CC1 (centres undefined) | 590* | -22 | 18 | 235* | -20
O=C1CCc2cc(S(=O)(=O)Nc3ccccc3F)cc3c2N1CCC3 | 3 | -2 | -9 | 0 | 10
CCC(=O)Nc1ccc2nc(SCCOc3ccc(C)cc3)sc2c1 | 9 | 3 | 1 | 0 | 40
COc1ccc(C(=O)NC2CC2)cc1OC1CCN(Cc2cnn(C)c2C)CC1 | 0 | 7 | -9 | 1 | -27
CCn1cc(C(=O)NCCCOC)c(=O)c2cc(S(=O)(=O)N(C)C3CCCCC3)ccc21 | 0 | 4 | 1 | 0 | 8
Cc1ccc([C@@H]2C[C@H]3CN(Cc4cccc(Cl)c4)C(=O)[C@]34CCCN24)o1 | 1 | -2 | 0 | -2 | 15
Cc1cc(C)cc(Nc2cc(C(=O)NCCCN(C)C3CCCCC3)c3ccccc3n2)c1 | 44* | 3 | -1 | 9 | -26
COc1ccc2oc(=O)cc(CN3CCN(C(=O)c4ccccc4)CC3)c2c1 | 1 | -7 | 0 | 0 | 7
COc1cc(/C=C2\SC(=S)N(c3cccnc3)C2=O)ccc1O | 30 | 6 | -6 | -1 | -6
O=C(NCCCN1CCCC1=O)c1ccc2c(c1)NC(=O)c1ccccc1S2 | 1 | 0 | . | 0 | -32*
O=[N+]([O-])c1ccc2nc(Cl)nc(-c3ccccc3)c2c1 | 1 | -2 | -1 | -1 | -34*
Cc1ccc(-c2nn(CC(=O)O)c(=O)c3ccccc23)cc1 | -2 | -3 | -4 | 0 | -6
O=C(Nc1cccc(Cl)c1)NC1CC2CCC(C1)N2Cc1ccco1 (centres undefined) | 19 | -7 | -7 | 0 | -41*
CCOc1ccc(NC(=O)CC2C(=O)N(c3ccc(C)cc3)C(=O)N2Cc2ccc(OC)cc2)cc1 (centres undefined) | 0 | 45* | 1 | 0 | -3

Source: PubChem BioAssay (National Center for Advancing Translational Sciences (NCATS))
